Screening results as filed in PubChem BioAssay.
HT1080 IDH1KD tx: kills HT-1080 cells with IDH1 knockdown | 360,000 compounds, 2% hits | Potency, µM (titrated, usually from 46.1 µM), for the others: at the top dose activity, negative = toxicity, actives largely listed as cytotoxic | HT-1080 IDH1 knockdown viability, ATP luminescence, 48 h;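 also: 0% = DMSO wells and -100% = cell-free medium wells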
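HT-1080-IDH1KD cells (IDH1 knocked down), 750/well in RPMI with 5% FBS, treated with compound 48 h at 37 degrees C. Viability by CellTiter-Glo luminescence, normalised to DMSO and no-cell wells; concentration-response curves classed.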
HT1080NT lethal: kills 2HG-producing HT-1080-NT fibrosarcoma cells; HT-1080-NT fibrosarcoma viability, CellTiter-Glo ATP luminescence, 48 h; Potency, µM (top dose mostly 46.1 µM), inactives show at the top dose activity, negative = less viability, actives largely listed as cytotoxic; 360,000 compounds, 1.6% hits; AID 686970;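 also: NT is the 2HG producing partner of a matched IDH1 knockdown line; 0% = DMSO-treated cells and -100% = media-only wells without cells; nearly all actives have a fitted effect of over 55% in size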
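Toxicity toward the 2HG-producing NT line was scored as %Activity, normalised to DMSO and no-cell wells, from CellTiter-Glo luminescence after 48 hours' treatment.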
KB-V1 MDR tox: KB-V1 MDR subline cytotoxicity | KB-V1 MDR cells viability, CellTiter-Glo, 72 h | Potency, µM (titrated, usually from 46.1 µM), most hits filed as cytotoxic | 400,000 compounds, 3.4% hits | AID 1347076; also: nearly all actives have a fitted effect of over 60% in size
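In this primary screen, KB-V1 cells overexpressing P-gp are incubated with library compounds (lowest to highest concentration) for 72 h at 37 degrees C before a luminescent ATP viability read.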
DT40 TDP1 CPT: DT40-hTDP1 cell growth loss with CPT | chicken DT40 Tdp1-/-;hTDP1 cells + 20 nM CPT, ATP luminescence, 48 h | Potency, µM (top dose mostly 46.2 µM), for the others: at the highest dose activity change, negative = growth inhibition, actives largely listed as inhibitors | 420,000 compounds, 12% hits | AID 686979; also: nearly all actives have a fitted effect of over 55% in size
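Chicken DT40 Tdp1-/- cells stably complemented with human TDP1 were seeded at 400 cells/well in medium containing 20 nM camptothecin, exposed to pin-transferred compounds, and grown at 37 °C for at least 48 hr. Viability was read as ATP luminescence.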
TDP1 cell noCPT: qHTS for Inhibitors of human tyrosyl-DNA phosphodiesterase 1 (TDP1): qHTS in cells in absence of CPT | DT40 Tdp1-/- hTDP1 cells, no CPT, ATP luminescence, 48 h | 420,000 compounds, 15% hits | Potency, µM (highest dose often 46.2 µM), for inactives: at the highest dose activity change, negative = growth inhibition, most hits filed as inhibitors; also: nearly all actives have a fitted effect of over 55% in size
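Camptothecin absent (DMSO only). Human TDP1-complemented DT40 knockout cells, 400 cells/well, 37 °C for minimum 48 hr; ATP measured via CellTiter-Glo, 30 min dark incubation, luminescence.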
KB-3-1 tox: KB-3-1 parental cell cytotoxicity | 400,000 compounds, 1.4% hits | KB-3-1 viability, CellTiter-Glo ATP luminescence, 72 h | AID 1347075 | Potency, µM (highest dose often 46.1 µM), most hits filed as cytotoxic; also: nearly all actives have a fitted effect of over 60% in size
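Parental KB-3-1 viability, qHTS format: 72 h compound exposure, 37 °C; CellTiter-Glo; media-only wells and DMSO plates as controls; concentration-effect fits on corrected data.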
* hit, by the source's call; i = inactive; ? = inconclusive; nt = no result shown. Hits are enriched below; roughly 19% of the tested compounds scored in any of these assays. Calls follow the shape of the dose curve; as a rule, active = well fitted curve in the direction sought with a large enough effect; inconclusive = small, poorly fitted or top-dose-only effect, or another doubt; inactive = no such curve, though single readings can be large; an effect the other way counts as inactive or inconclusive. Unless noted, % is scaled to controls: 0 for no effect and ±100 for the full control effect; potency is read from the fitted curve at half-maximal effect.

SMILES | HT1080 IDH1KD tx | HT1080NT lethal | KB-V1 MDR tox | DT40 TDP1 CPT | TDP1 cell noCPT | KB-3-1 tox
CN(Cc1ccc(C(C)(C)C)cc1)C(=O)C1CSC2(C)CCC(=O)N12 (stereo not given) | -2% | -16% | i | 16µM* | ? | i
COc1ccc(CN(Cc2cc3cccc(C)c3n3nnnc23)C(=O)N2CCOCC2)cc1 | 0% | 0% | i | 16µM* | ? | i
CCN(CC(=O)Nc1ccccc1OC)CC(=O)Nc1ccccc1-c1ccccc1 | 7.3µM* | 15µM* | 8.2µM* | 7.3µM* | 9.2µM* | 21µM*
COc1ccc(/C=C/C(=O)OCC(=O)Nc2ccc3c(c2)OCO3)cc1 | -1% | 1% | i | -26% | 0% | i
CCOc1ccc(-c2ccc(SC)nn2)cc1 | 23µM* | 16µM* | 12µM* | -30% | 8.2µM* | ?
Cc1cccn2c(=S)[nH]nc12 | 5% | 2% | i | 4% | -3% | i
COc1ccc(-c2nc3c(C)cc(Br)cn3c2Cc2ccccc2)cc1OC | ? | ? | i | 7.3µM* | 6.5µM* | i
Cc1ccc(/C=C/C(=O)c2ccccc(=O)c2O)cc1C | ? | 18µM* | 21µM* | 23µM* | 13µM* | 9.2µM*
COc1cccc(-c2cccc(NC(=O)C3CCN(Cc4cnn(C)c4)CC3)c2)c1 | 4% | 1% | nt | -1% | 1% | nt
Cc1ccc(S(=O)(=O)CCC(=O)OCC(=O)NCCc2ccc(F)cc2)cc1 | 1% | 0% | i | -26% | 1% | i
COc1cc(/C=C/c2ccc3cccc([N+](=O)[O-])c3n2)ccc1OCC(=O)O | 1% | 7% | i | -5% | 7% | i
COc1cc(C(C(=O)NCC2CCCO2)N(C(=O)Cn2nnc3ccccc32)c2ccc(C(C)=O)cc2)ccc1O (stereo not given) | 5% | 12% | i | 11% | -15% | i
O=C(Cn1cnc2c(nnn2Cc2ccccc2)c1=O)N1CCN(c2ccccc2)CC1 | 1% | 4% | i | ? | 23µM* | i
CCCOC(=O)Nc1nc2ccccc2o1 | -6% | -5% | i | ? | ? | i
Cc1ccc2cc(CN(Cc3ccc4c(c3)OCO4)Cc3nnnn3Cc3ccco3)c(=O)[nH]c2c1 | -4% | -1% | i | 16µM* | ? | ?
O=C(CN1CCC(n2nnc3cc(C(F)(F)F)ccc32)CC1)N1CCc2ccccc21 | 5% | 0% | ? | 13µM* | 10µM* | i
Cc1ccc(-c2nc(SCC(=O)NCC3CCCO3)c(-c3ccc(C)cc3)[nH]2)cc1 (stereo not given) | 2% | -5% | i | ? | ? | i
Cc1ccc(NC(=O)CN2C(=O)c3ccccc3C2=O)nc1 | 12% | 12% | i | -4% | -22% | i
Cc1ccc(S(=O)(=O)N2CCC(=O)N(CCOCc3ccc(C(F)(F)F)cc3)CC2)cc1 | -8% | -4% | ? | 4.6µM* | 8.2µM* | i
O=C(NCc1ccccc1)Nc1nnc(-c2ccncc2)s1 | nt | nt | i | nt | nt | i
COc1ccc(N2CCN(C(=O)c3ccc4c(c3)N(Cc3cc(C)ccc3C)C(=O)c3ccccc3S4=O)CC2)cc1 (stereo not given) | nt | nt | i | 15µM* | 12µM* | i
Cc1cc(C)c(/C=C/c2onc(C)c2S(=O)(=O)N2CCC(C(=O)N3CCN(c4ccccc4)CC3)CC2)c(C)c1 | nt | nt | nt | 16µM* | 13µM* | nt
C=CC(n1cncn1)C(O)(c1ccccc1)c1ccccc1 (stereo not given) | 6% | 0% | i | -19% | -21% | i
COc1ccc2c(c1)c1c(c(=O)n(CCc3ccccc3)c(=O)n1Cc1ccc(Cl)cc1)n2C | nt | nt | i | 1% | -9% | i
